Results reported in PubChem BioAssay (NCATS).
Values joined by “and” are separate entries in the source; they are usually repeats but may differ in a detail not shown here. Equal entries are not always repeated. Inconclusive results are not listed. Unmarked numbers belong to inactive results. Active and inactive are the calls of the source. The call rests on the fitted dose curve; in most records, active means well fitted curve in the direction sought with a large enough effect; inconclusive means small, poorly fitted or top-dose-only effect, or another doubt; inactive means no such curve, though single readings can be large; an effect the other way counts as inactive or inconclusive.

Columns and labels:
[1] = target: Cellular tumor antigen p53 (Homo sapiens) (UniProt P04637); experiment: Primary qHTS for small molecule compounds that upregulate eGFP-tagged delta133p53alpha (in N-terminal) cells. (AID 2060322); conditions: NCI-H358 eGFP-delta133p53alpha fluorescence, 24 h; activation: hits give high values; further: nearly all actives have a fitted effect of over 75% in size;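 on activation: cells pre-induced with doxycycline then dosed without doxycycline; 0% = DMSO vehicle and 100% = reference activator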
How it was run: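 NCI-H358 cells pre-induced 24 h with 10 ng/ml doxycycline for eGFP-delta133p53alpha, plated dox-free and exposed 24 h at 37C to titrated compounds. Fixed, Hoechst-stained; gated GFP peak intensity by laser scanning cytometry, normalized to DMSO (0%) and 57.5 uM 5-azacytidine (100%).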

[2] = BET inhibitor-based combinations targeting novel dependencies in MECOM-rearranged (r) AML: SET-2 cell line (AID 2202231); conditions: SET-2 AML cells viability, CellTiter-Glo luminescence, 48 h; viability: hits give low values, concentration not given here; further: nearly all actives have a fitted effect of over 35% in size;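 on viability: plate controls were DMSO treated cells for no effect and wells without cells for full effect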
How it was run: (§1)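 Each compound was tested at eleven concentrations on cells seeded at 500/well. After two days' incubation, ATP-based luminescence reported viability; responses relative to DMSO and blank wells yielded AUC and cell-line-centred Z-AUC.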

[3] = BET inhibitor-based combinations targeting novel dependencies in MECOM-rearranged (r) AML: OCI-AML3 cell line (AID 2202232); conditions: CellTiter-Glo luminescence, 48 h; Potency: OCI-AML3 viability; series mostly up to 46 µM; further: nearly all actives have a fitted effect of over 35% in size
How it was run: as §1

[4] = BET inhibitor-based combinations targeting novel dependencies in MECOM-rearranged (r) AML: MV-4-11 cell line (AID 2202233); conditions: MV-4-11 AML viability, CellTiter-Glo luminescence, 48 h; series mostly up to 46 µM; further: nearly all actives have a fitted effect of over 45% in size
How it was run: (§2)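 First, 500 cells per well were seeded; next, drugs were pinned as 11-point doses; then plates sat 48 hr in the incubator; finally CellTiter-Glo was added and luminescence read, with AUC and Z-AUC computed.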

[5] = BET inhibitor-based combinations targeting novel dependencies in MECOM-rearranged (r) AML: HNT-34 cell line (AID 2202234); conditions: HNT-34 AML viability, CellTiter-Glo luminescence, 48 h; series mostly up to 46 µM; further: nearly all actives have a fitted effect of over 35% in size
How it was run: as §2

[6] = BET inhibitor-based combinations targeting novel dependencies in MECOM-rearranged (r) AML: UCSD-AML1 cell line (AID 2202235); conditions: UCSD-AML1 AML cells viability, CellTiter-Glo, 48 h; series mostly up to 46 µM; further: nearly all actives have a fitted effect of over 40% in size
How it was run: as §2

[7] = BET inhibitor-based combinations targeting novel dependencies in MECOM-rearranged (r) AML: AML-194 cell line (AID 2202237; further: nearly all actives have a fitted effect of over 40% in size); conditions: AML-194 (MECOM-r AML) viability, CellTiter-Glo, 48 h; series mostly up to 46 µM
How it was run: as §1

[8] = BET inhibitor-based combinations targeting novel dependencies in MECOM-rearranged (r) AML: AML-191 cell line (AID 2202236; further: nearly all actives have a fitted effect of over 35% in size); conditions: AML-191 viability, CellTiter-Glo luminescence, 48 h; series mostly up to 46 µM
How it was run: as §1
Potency means the concentration at half of the fitted maximal effect.

Chain of Cellular tumor antigen p53 (Homo sapiens) (P04637 whole entry, looked up): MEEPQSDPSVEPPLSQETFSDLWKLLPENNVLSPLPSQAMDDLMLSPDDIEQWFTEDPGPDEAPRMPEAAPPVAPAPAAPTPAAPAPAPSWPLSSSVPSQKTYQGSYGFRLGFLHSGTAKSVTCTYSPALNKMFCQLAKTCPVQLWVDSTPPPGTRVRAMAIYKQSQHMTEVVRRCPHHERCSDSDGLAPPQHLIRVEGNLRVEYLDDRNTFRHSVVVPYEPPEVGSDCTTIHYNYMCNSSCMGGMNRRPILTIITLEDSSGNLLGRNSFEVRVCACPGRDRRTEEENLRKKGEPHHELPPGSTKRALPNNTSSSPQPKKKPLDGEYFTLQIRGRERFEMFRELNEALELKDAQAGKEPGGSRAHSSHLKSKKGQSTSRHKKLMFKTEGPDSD

Row | Structure (SMILES) | activation [1] | viability [2] | Potency [3] | Potency [4] | Potency [5] | Potency [6] | Potency [7] | Potency [2] | Potency [8] | Potency [1]
1 | Nc1ncnc2ccccc12 | 22.8% | 115% | inactive | inactive | inactive | inactive | inactive |  |  | 
2 | C1CCC(C(CC2CCCCN2)C2CCCCC2)CC1 (stereo not given) | 21.8% |  | 6.61 µM (active) | 8.33 µM (active) | 7.42 µM (active) |  | 7.42 µM (active) | 11.8 µM (active) | 9.34 µM (active) | 
3 | N[C@@H](CC(=O)N1CCn2c(nnc2C(F)(F)F)C1)Cc1cc(F)c(F)cc1F | -12.2% | 112% | inactive | inactive | inactive | inactive | inactive |  | inactive | 
4 | CCCc1nc2c(C)cc(-c3nc4ccccc4n3C)cc2n1Cc1ccc(-c2ccccc2C(=O)O)cc1 | -6.69% and 11.8% | 120% | inactive | inactive | inactive |  | inactive |  | inactive | 
5 | NS(=O)(=O)c1cc2c(cc1Cl)NC(C(Cl)Cl)NS2(=O)=O (stereo not given) | -14.1% and -9.47% | 112% | 16.6 µM (active) | inactive | inactive | inactive | inactive |  |  | 
6 | O=C1c2ccccc2-[n+]2ccc3c([nH]c4ccccc43)c21 |  |  | 1.86 µM (active) | 1.48 µM (active) | 1.86 µM (active) | 1.86 µM (active) | 2.35 µM (active) | 2.63 µM (active) |  | 15.3 µM (active)
7 | Nc1ncnc2c1nc(Cl)n2[C@@H]1O[C@H](CO)[C@@H](O)[C@@H]1O | -2.08% |  | 13.2 µM (active) | 5.25 µM (active) | 2.95 µM (active) | 5.9 µM (active) | 2.63 µM (active) | 11.8 µM (active) |  | 
